mHTT-CaM PPI inh – mutant huntingtin-calmodulin interaction inhibitors – biochemical, AlphaScreen, primary screen. P42858. AlphaScreen His-mHTT/GST-CaM binding, luminescence. inhibition, % at 15 µM. 3.6% of 190,000 active;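 note: 0% = both proteins with DMSO and 100% = one protein alone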
Pf apPOL inh – Pf-apPOL inhibitors, biochemical, fluorescence | 0.25% of 210,000 active | Recombinant Pf-apPOL, molecular beacon fluorescence, 1.5 h | Plasmodium falciparum apicoplast DNA polymerase (apPOL) | inhibition, % at 10 µM | AID 1794808, 2022
Active calls of the source: *; ! = a repeat was not active. Only a selection was taken, and hits are over-represented in it overall. Cut-off read from the data, not from the text of the source: active = inhibition above about 50%; inactive = the rest.

What do the screens show for `O=C(NC(c1ccccc1)c1ccccc1)c1cccnc1`?
mHTT-CaM PPI inh: -4.7; Pf apPOL inh: 3.0

What do the screens show for `Cc1cc(C)c(S(=O)(=O)N2CCCC2=O)c(C)c1`?
mHTT-CaM PPI inh: -11.1; Pf apPOL inh: -12.0

Results for Cc1nc2cc(N=Cc3ccccc3O)ccc2n1C ?
mHTT-CaM PPI inh: 8.0; Pf apPOL inh: 18.7

What do the screens show for `N=c1n(CCO)c2ccccc2n1Cc1ccc(Cl)c(Cl)c1`?
mHTT-CaM PPI inh: 12.8; Pf apPOL inh: -8.0

What do the screens show for `COc1ccc(S(=O)(=O)NCCC2CCN(C(=O)c3ccccc3)CC2)cc1`?
mHTT-CaM PPI inh: 28.0; Pf apPOL inh: 1.1

How did O=C(NC1CCCCC1)C(Cc1ccccc1)N1C(=O)c2ccccc2C1=O (configuration not stated) do in these assays?
mHTT-CaM PPI inh: -8.1; Pf apPOL inh: -7.2

Results for COc1ccc(OC)c(C2C3=C(Nc4c2c(=O)[nH]c(=O)n4C)c2ccccc2C3=O)c1 (configuration not stated) ?
mHTT-CaM PPI inh: 19.0; Pf apPOL inh: -77.0

How did COc1cccc(NC(=O)CSc2nnc3ccccn23)c1 do in these assays?
mHTT-CaM PPI inh: -8.0; Pf apPOL inh: 3.6

How did O=C(NCc1cccnc1)C(=O)NCc1cccnc1 do in these assays?
mHTT-CaM PPI inh: -5.0; Pf apPOL inh: 1.0

How did Cc1csc2sc(C(=O)Nc3ccc(Cl)cc3)c(C)c12 do in these assays?
Pf apPOL inh: -4.9

Results for COc1cccc(NC(=O)CSc2nnc(Cc3ccccc3)n2C)c1 ?
mHTT-CaM PPI inh: 73.3*; Pf apPOL inh: 0.5

How did Cc1cc(C)c(S(=O)(=O)N=C2C=CC(=O)C(Br)=C2)c(C)c1 do in these assays?
mHTT-CaM PPI inh: 53.0*; Pf apPOL inh: -4.5

What do the screens show for `O=C(Nc1ccccc1)c1ccc2c(c1SCCO)C(=O)c1ccccc1C2=O`?
mHTT-CaM PPI inh: 38.0; Pf apPOL inh: 1.5

How did CCc1nnc(NC(=O)c2cc(OC)c(OC)c(OC)c2Br)s1 do in these assays?
mHTT-CaM PPI inh: 6.0; Pf apPOL inh: 79.5*

How did Cc1ccnc(Nc2nc(-c3sc(C)nc3C)cs2)c1 do in these assays?
mHTT-CaM PPI inh: 30.4; Pf apPOL inh: 0.7

Results for COc1ccc(CCNC(=O)CC2CCN(C(=O)c3ccccc3)CC2)cc1OC ?
mHTT-CaM PPI inh: 5.1; Pf apPOL inh: 0.2

What do the screens show for `O=C(CSCc1ccccc1)Nc1nnc(-c2ccsc2)o1`?
mHTT-CaM PPI inh: 42.5; Pf apPOL inh: -18.7

Results for CCN(C)c1ccc(/C=C2/C(=O)N(c3cccc(Br)c3)N=C2C)cc1 ?
mHTT-CaM PPI inh: 90.0*; Pf apPOL inh: -0.7

How did CCOc1ccc(/C=C2\C(=O)ON=C2C)cc1OC do in these assays?
mHTT-CaM PPI inh: 64.0*; Pf apPOL inh: 0.7

Results for CCN(C)c1ccc(/C=C2/C(=O)N(c3ccc(C)c(C)c3)N=C2C)cc1 ?
mHTT-CaM PPI inh: 58.0*; Pf apPOL inh: 0.0

Results for COc1cc(C2CC(=O)Nc3n[nH]c(-c4ccccc4)c32)cc(OC)c1OC (configuration not stated) ?
mHTT-CaM PPI inh: 100.0*; Pf apPOL inh: -4.9

Results for Cc1ccc(-c2nnc(N3CCC(C(=O)NCc4ccccc4Cl)CC3)o2)cc1 ?
mHTT-CaM PPI inh: 7.3; Pf apPOL inh: -2.6

Results for Nc1nnc(-c2ccccc2)s1 ?
mHTT-CaM PPI inh: -8.2; Pf apPOL inh: 2.6

How did CCOc1ccccc1/C=C1\C(=O)Nc2ccc(Cl)cc21 do in these assays?
mHTT-CaM PPI inh: 64.0*; Pf apPOL inh: 5.6

Results for COCC(=O)NC(c1ccccc1)c1cc(Cl)c2cccnc2c1O (configuration not stated) ?
mHTT-CaM PPI inh: 100.0*; Pf apPOL inh: -9.5

Results for CNCC(O)Cn1c2ccccc2c2ccccc21 (configuration not stated) ?
mHTT-CaM PPI inh: 13.4; Pf apPOL inh: 4.0

Results for COc1ccc(-c2csc(=Nc3ccc(Cl)cc3)n2CCCO)cc1F ?
mHTT-CaM PPI inh: 76.0*; Pf apPOL inh: 0.4

What do the screens show for `N#CC1=C(N)SC(N)=C(C#N)C1c1ccc(Cl)c(Cl)c1`?
mHTT-CaM PPI inh: 97.6*; Pf apPOL inh: -1.6

What do the screens show for `CC(C)(C)N=C1Nc2ccccc2CNC12CCN(C(=O)Cc1ccccc1F)C2` (configuration not stated)?
mHTT-CaM PPI inh: 53.2*; Pf apPOL inh: -9.7

What do the screens show for `COc1ccc(C=C2Oc3c(ccc4c3CN(Cc3ccccn3)CO4)C2=O)c(OC)c1OC`?
mHTT-CaM PPI inh: -5.9; Pf apPOL inh: -4.0

How did COc1cc(C=C2SC(=S)N(CC(=O)O)C2=O)ccc1O do in these assays?
mHTT-CaM PPI inh: 26.6; Pf apPOL inh: -12.3

How did COc1ccc2c(c1)CN(Cc1ccc(Cl)cc1)CO2 do in these assays?
mHTT-CaM PPI inh: 12.0; Pf apPOL inh: -9.3

How did COc1cccc(NC(=O)c2cc(Br)ccc2OC)c1 do in these assays?
mHTT-CaM PPI inh: -6.0; Pf apPOL inh: -1.2

What do the screens show for `COc1ccccc1NCC(O)Cn1c(C)c(C)c2ccccc21` (configuration not stated)?
mHTT-CaM PPI inh: 59.0*; Pf apPOL inh: -2.4

Results for N#CC1=C(N)Oc2nc(-c3ccccc3)[nH]c2C1c1cccnc1 (configuration not stated) ?
mHTT-CaM PPI inh: -1.0; Pf apPOL inh: 1.3

How did COc1ccc(-c2nnc(Nc3ccc(OC)c(C(N)=O)c3)c3ccccc23)cc1 do in these assays?
mHTT-CaM PPI inh: 60.0*; Pf apPOL inh: -5.1

How did O=C1CCC(OCc2ccccc2)CCN1CC[C@@H](Sc1ccccc1)c1ccccc1 (some centres not stated) do in these assays?
mHTT-CaM PPI inh: 79.7*; Pf apPOL inh: 1.6

How did Clc1ccc(-c2nc(CSc3nc4ccccc4n4cccc34)cs2)cc1 do in these assays?
Pf apPOL inh: -6.8

What do the screens show for `COCCn1cc2c3c(cccc31)CN(C(=O)Cc1ccc(Cl)cc1)CC2`?
mHTT-CaM PPI inh: 81.4*; Pf apPOL inh: -1.8

What do the screens show for `CCC(=O)Nc1cccnc1-c1ccc(C(=O)Nc2ccccc2OC)cc1`?
mHTT-CaM PPI inh: 3.7; Pf apPOL inh: 2.5

Results for COc1ccc(C(=O)Nc2ccc(S(=O)(=O)Nc3onc(C)c3C)cc2)cc1 ?
mHTT-CaM PPI inh: 12.0; Pf apPOL inh: 7.6

What do the screens show for `Cc1ccc(C2CC(c3ccc(Br)cc3)n3ncnc3N2)cc1` (configuration not stated)?
mHTT-CaM PPI inh: 53.0*; Pf apPOL inh: -4.6

What do the screens show for `O=C(Nc1ccc(F)cc1F)c1ccc(Cl)c([N+](=O)[O-])c1`?
mHTT-CaM PPI inh: 2.0; Pf apPOL inh: 2.6

Results for CN(CC(=O)N1N=C(c2cccs2)CC1c1ccccc1)C(=O)C1CCCC1 (configuration not stated) ?
mHTT-CaM PPI inh: 20.8; Pf apPOL inh: -1.3

Results for COc1ccc(N=c2scc(-c3ccc(OC)cc3)n2CCN2CCOCC2)cc1 ?
mHTT-CaM PPI inh: 36.0; Pf apPOL inh: 3.1
